This passage reports growth results from PubChem BioAssay (NCI).

The structures appear in SMILES notation. This is part of a sample that, as a whole, favours compounds with a hit. Of some 83,000 tested, about 20% had one in any assay.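 Growth was measured after 48 h exposure to one concentration of compound in 96-well plates. Values under 10 count as active.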 The source made the active and inactive calls.

In one assay the test system is SK-MEL-2 melanoma. Nature of the assay: NCI-60 one-dose screen, 48 h (100 = growth as untreated, 0 = no growth, -100 = all killed). To be noted: 10 µM unless noted.
As to `CCCNC(=O)Oc1ccc(/C(=C(\C)c2ccccc2)c2ccc(OCCCN(C)C)cc2)cc1`, the growth is 92.6% (inactive). Same read-out and setting: the figure for `O=C(CSc1nc2sc3c(c2c(=O)n1-c1ccc(Cl)cc1)CCCC3)Nc1nc(-c2cccc(Br)c2)cs1` is 97% (inactive); for `O=C1c2ccc3c4c(ccc(c24)C(=O)N1CCCNCc1ccccc1F)C(=O)N(CCCNCc1ccccc1F)C3=O` it is -82.9% (active). On the same count and under the same terms, the figure for `CCN(CC)c1ccc(/C=N/NC(=O)CSc2nc3ccccc3c(=O)n2CCc2ccc(S(N)(=O)=O)cc2)c(O)c1` is 38.5% (inactive); for `CCCCCN1C=C/C(=C\C(=O)N(C)c2ccc(Oc3ccccc3)cc2)c2ccccc21` it is 98% (inactive). Still for that read-out and setting: the result for `C/C=C(\C)C(=O)NC1=CC[C@@]2(C)C(=CCC3C2CC[C@@]2(C)C3CC[C@@H]2C(C)N(C)C)C1=O` (stereo not given in full) reads 86.5% (inactive); that for `C[C@H]1[C@H](C)CC[C@]2(C(=O)NCC#CCN3CCN(C)CC3)CC[C@]3(C)C(=CC[C@@H]4[C@@]5(C)Cc6c([nH]c7ccccc67)C(C)(C)[C@@H]5CC[C@]43C)[C@H]12`, 105% (inactive).

Consider `CCOC(=O)c1cc(C(=O)c2ccc(Br)cc2)n2ccc(/C=C/c3cc[n+](CC(=O)c4ccc(OC)cc4)cc3)cc12`, for which the growth was 105% (inactive).

Take `NC(=NCCCOc1ccc(F)cc1)Nc1ccc(I)cc1`: the growth is 84.1% (inactive). Consider `O=C(/C=C(/C=C/c1coc2ccccc12)OB(F)F)/C=C/c1coc2ccccc12`, for which the growth was 91.6% (inactive).

As for `COc1cc(NC(=O)CSc2nc3ccc(C)cc3c(=O)n2Cc2ccccc2)cc(OC)c1OC`, the growth was 57.2% (inactive). The same measure, in the same setting: the figure for `Oc1ccc(C2c3ccccc3Oc3ccccc32)c2cccnc12` is 27.4% (inactive). `Cc1ccc(C(=O)/C(=C\c2ccc([N+](=O)[O-])cc2)S(=O)Cc2ccc(F)cc2)cc1` (stereo not given): the growth was 62.3% (inactive). As to `COc1cc2oc(-c3cccc(C(=O)Nc4ccccc4)c3)cc(=O)c2c(O)c1OC`, the growth is 65% (inactive). Take `COc1ccc(C(=O)/C=C/c2cc3ccccc3n3nnnc23)cc1`: the growth was 106% (inactive).

Take `Cc1nc2sccn2c1-c1nc2sccn2c1/C=C1/C(=O)Nc2ccccc21`: the growth is 61% (inactive).

As for `COc1cc2c(c(OC)c1OC)CCC(c1cccc(NC(=O)c3cccc(Br)c3)c1)O2` (stereo not given), the growth was 103% (inactive). On to `CCCCCN1C=C/C(=C\C(=O)N(C)c2ccccc2Br)c2ccccc21`, for which the growth is 109% (inactive). Consider `COc1ccc(C(=O)c2cc(OC)c(OC)c(OC)c2)cc1O`, for which the growth was 59.6% (inactive). Turning to `CC(C)(C)c1cc(C=O)cc(C(C)(C)C)c1O`, the growth was 96.2% (inactive). Take `CCOC(=O)c1nc2c3ccccc3ccn2c1C(=O)OCC`: the growth is 112% (inactive). Take `CC(C)=CCC[C@](C)(O)[C@H]1CC[C@]2(C)[C@@H]1CC[C@@H]1[C@@]3(C)C/C(=C/c4ccccc4)C(=O)C(C)(C)[C@@H]3CC[C@]12C`: the growth is 98.3% (inactive).

As to `C=C(C)[C@@H]1CC[C@]2(C(=O)N3CCN(C)CC3)CC[C@]3(C)[C@H](CC[C@@H]4[C@@]5(C)CC[C@H](O)C(C)(C)[C@@H]5CC[C@]43C)[C@@H]12`, the growth was 61.8% (inactive).

The test system of the next assay is EKVX NSCLC. Described as above. To be noted: 10 µM unless noted.
As to `c1ccc(Cn2cnc3ccc(-c4nc(-c5ccc6c(c5)ncn6C5CCCCC5)cn5ccnc45)cc32)cc1`, the growth is -12.3% (active). The same measure, in the same setting: the result for `N/C(=N\C(N)=N\c1nc2ccccc2s1)c1cccc(Cl)c1` reads 83.3% (inactive); that for `O=C(Cc1ccccc1)NNc1nc(Cl)nc(N2CCN(C(c3ccccc3)c3ccccc3)CC2)n1`, 91.9% (inactive); that for `CCN(CC)c1ccc(C(=O)c2ccccc2)cc1`, 98.4% (inactive).

With `O=C(Nc1ncc(Cc2cc(Cl)ccc2Cl)s1)c1cccs1`, the growth is 64% (inactive). Take `COc1cc(C2C3CC4CCCC[C@H]4N3[C@@]3(C(=O)Nc4cc(Cl)ccc43)C2C(=O)c2nc3ccccc3[nH]2)cc(OC)c1OC` (stereo not given in full): the growth is 48.6% (inactive). Still for that read-out and setting: the figure for `CC(=O)[C@@H]1CC[C@]2(C(N)=O)CC[C@]3(C)[C@H](CC[C@@H]4[C@@]5(C)CCCNC(C)(C)[C@@H]5CC[C@]43C)[C@@H]12` is 93.9% (inactive). Still for that read-out and setting: the figure for `Cc1cccc(C)c1N=c1oc2ccc(Cl)cc2nc1-c1ccccc1O` is 78.8% (inactive); for `O=S(=O)(NCCCNc1nccc(-c2c(-c3cccc(O)c3)nc3occn23)n1)c1ccc(Cl)cc1` it is 99.6% (inactive).

For the compound `N#C/C(=C\c1ccc([N+](=O)[O-])s1)c1nc2cc(Br)ccc2s1`, the growth is -30.8% (active). Still for that read-out and setting: the figure for `Oc1ccc(C(c2ccc(O)cc2)c2ccc(Br)cn2)cc1` is -37.1% (active); for `Cc1nc2sccn2c1-c1cn2ccsc2n1` it is 80.5% (inactive); for `CCOC(=O)/C(C#N)=C1/NNC(=Nc2cccnc2)S1` it is 98.7% (inactive). Same read-out and setting: the result for `O=S(=O)(NCCCNc1nccc(-c2c(-c3cccc(F)c3)nc3sccn23)n1)c1cccc2ccccc12` reads 56.1% (inactive); that for `CCCNC(=O)Oc1ccc(/C(=C(\C)c2ccccc2)c2ccc(OCCCN(C)C)cc2)cc1`, 80.1% (inactive); that for `O=C(CSc1nc2sc3c(c2c(=O)n1-c1ccc(Cl)cc1)CCCC3)Nc1nc(-c2cccc(Br)c2)cs1`, 75% (inactive).

On to `O=C1c2ccc3c4c(ccc(c24)C(=O)N1CCCNCc1ccccc1F)C(=O)N(CCCNCc1ccccc1F)C3=O`, for which the growth was -56.5% (active). On to `CCN(CC)c1ccc(/C=N/NC(=O)CSc2nc3ccccc3c(=O)n2CCc2ccc(S(N)(=O)=O)cc2)c(O)c1`, for which the growth was 33.8% (inactive).

As for `CCCCCN1C=C/C(=C\C(=O)N(C)c2ccc(Oc3ccccc3)cc2)c2ccccc21`, the growth is 56.6% (inactive).

Turning to `C/C=C(\C)C(=O)NC1=CC[C@@]2(C)C(=CCC3C2CC[C@@]2(C)C3CC[C@@H]2C(C)N(C)C)C1=O` (stereo not given in full), the growth was 32% (inactive). The same measure, in the same setting: the figure for `C[C@H]1[C@H](C)CC[C@]2(C(=O)NCC#CCN3CCN(C)CC3)CC[C@]3(C)C(=CC[C@@H]4[C@@]5(C)Cc6c([nH]c7ccccc67)C(C)(C)[C@@H]5CC[C@]43C)[C@H]12` is 86.5% (inactive).

Regarding `CCOC(=O)c1cc(C(=O)c2ccc(Br)cc2)n2ccc(/C=C/c3cc[n+](CC(=O)c4ccc(OC)cc4)cc3)cc12`, the growth was 95.3% (inactive).

`NC(=NCCCOc1ccc(F)cc1)Nc1ccc(I)cc1`: the growth is 76% (inactive).

On to `O=C(/C=C(/C=C/c1coc2ccccc12)OB(F)F)/C=C/c1coc2ccccc12`, for which the growth was 108% (inactive). The same measure, in the same setting: the result for `COc1cc(NC(=O)CSc2nc3ccc(C)cc3c(=O)n2Cc2ccccc2)cc(OC)c1OC` reads 84.9% (inactive); that for `Oc1ccc(C2c3ccccc3Oc3ccccc32)c2cccnc12`, 20.4% (inactive). Turning to `Cc1ccc(C(=O)/C(=C\c2ccc([N+](=O)[O-])cc2)S(=O)Cc2ccc(F)cc2)cc1` (stereo not given), the growth is 58.5% (inactive). As for `COc1cc2oc(-c3cccc(C(=O)Nc4ccccc4)c3)cc(=O)c2c(O)c1OC`, the growth is 97.9% (inactive).

For `COc1ccc(C(=O)/C=C/c2cc3ccccc3n3nnnc23)cc1`, the growth was 99.9% (inactive). Turning to `Cc1nc2sccn2c1-c1nc2sccn2c1/C=C1/C(=O)Nc2ccccc21`, the growth was 56.6% (inactive).

As to `COc1cc2c(c(OC)c1OC)CCC(c1cccc(NC(=O)c3cccc(Br)c3)c1)O2` (stereo not given), the growth was 84.6% (inactive).

In the case of `CCCCCN1C=C/C(=C\C(=O)N(C)c2ccccc2Br)c2ccccc21`, the growth is 91.2% (inactive). Take `COc1ccc(C(=O)c2cc(OC)c(OC)c(OC)c2)cc1O`: the growth is 43.8% (inactive). As to `CC(C)(C)c1cc(C=O)cc(C(C)(C)C)c1O`, the growth is 126% (inactive). On the same count and under the same terms, the figure for `CCOC(=O)c1nc2c3ccccc3ccn2c1C(=O)OCC` is 76.9% (inactive); for `CC(C)=CCC[C@](C)(O)[C@H]1CC[C@]2(C)[C@@H]1CC[C@@H]1[C@@]3(C)C/C(=C/c4ccccc4)C(=O)C(C)(C)[C@@H]3CC[C@]12C` it is 96.4% (inactive); for `C=C(C)[C@@H]1CC[C@]2(C(=O)N3CCN(C)CC3)CC[C@]3(C)[C@H](CC[C@@H]4[C@@]5(C)CC[C@H](O)C(C)(C)[C@@H]5CC[C@]43C)[C@@H]12` it is 92.5% (inactive).
